ELG1 genotoxic = genotoxicity induction in ELG1-luciferase HEK293T cells; AID 504466; hit rate 1.3% among 330,000; HEK293T ELG1-luciferase reporter, luminescence, 16 h; Potency, µM (titrated, usually from 46 µM), most hits filed as activators; further: nearly all actives have a fitted effect of over 60% in size
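16 hr compound incubation (37 °C, 5% CO2) of HEK293T cells carrying luciferase-tagged ELG1; luciferase then measured by ONE-Glo luminescence after 30 min at RT.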
NPC1 promoter act = activates the NPC1 promoter; AID 485313; Potency, µM (titrated, usually from 9.22 µM), usual class: activators; Huh7 NPC1 promoter luciferase reporter, 24 h; hit rate 2.4% among 320,000; further: nearly all actives have a fitted effect of over 60% in size
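Luminescence read-out of NPC1 promoter-driven luciferase in stably transfected Huh7 cells; compounds delivered in DMSO and left 24 h at 37C, 5% CO2, qHTS titration format.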
SMN2 splice enh = enhancers of SMN2 splice variant expression; hit rate 2.8% among 210,000; HEK293 SMN2-luciferase splicing reporter, luminescence, 30-36 h; Potency, µM (doses to about 46.1 µM), hits mostly activators; further: nearly all actives have a fitted effect of over 55% in size
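HEK293 cells carry an SMN2 […]–luciferase reporter in which exon 7 inclusion puts luciferase in frame. Cells were plated 10-12 h before compound addition, then incubated 30-36 h at 37C. ONE-Glo luminescence was read; sodium butyrate at 4.5 mM final served as control.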
FLuc modulator = firefly luciferase modulation, counter-screen for miR-21 project | AID 588342 | hit rate 6.9% among 360,000 | purified FLuc, Km substrates, luminescence inhibition | P08659 | Potency, µM (doses to about 57.5 µM), usual class: inhibitors; further: nearly all actives have a fitted effect of over 55% in size
Target sequence (P08659 whole entry, looked up): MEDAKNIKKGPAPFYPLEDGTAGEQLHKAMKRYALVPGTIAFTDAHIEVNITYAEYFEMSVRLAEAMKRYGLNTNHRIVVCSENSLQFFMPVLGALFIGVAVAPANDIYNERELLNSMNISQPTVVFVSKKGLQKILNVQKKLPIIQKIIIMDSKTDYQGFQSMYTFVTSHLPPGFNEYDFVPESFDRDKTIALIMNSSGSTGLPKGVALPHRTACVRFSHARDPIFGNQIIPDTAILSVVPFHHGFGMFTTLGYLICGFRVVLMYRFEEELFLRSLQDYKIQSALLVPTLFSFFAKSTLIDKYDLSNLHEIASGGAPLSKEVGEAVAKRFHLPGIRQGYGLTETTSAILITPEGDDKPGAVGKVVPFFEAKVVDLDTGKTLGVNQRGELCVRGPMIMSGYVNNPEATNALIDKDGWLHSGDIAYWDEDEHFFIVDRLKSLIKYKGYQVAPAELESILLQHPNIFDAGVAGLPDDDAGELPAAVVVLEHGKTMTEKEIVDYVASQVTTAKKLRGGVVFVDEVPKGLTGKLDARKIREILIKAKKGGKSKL
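Purified P. pyralis luciferase (10nM final) with 10uM D-luciferin and 10uM ATP (Km levels) in 50mM Tris acetate pH 7.5, 10mM Mg acetate, 0.01% Tween-20, 0.05% BSA; qHTS 6-point titration, ~60 µM downward; luminescence read.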
Luc counter = counter-screen: inhibitors of Kinase-Glo firefly luciferase | Potency, µM (doses to about 38.3 µM), actives largely listed as inhibitors | Kinase-Glo luciferase, ATP luminescence, 8 min | hit rate 0.28% among 200,000; further: nearly all actives have a fitted effect of over 60% in size
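Substrate mix (final 50 mM imidazole pH 7.2, 50 mM KCl, 7 mM MgCl2, 10 uM ATP, 0.01% Tween 20, 0.05% BSA) plus pin-tool compound, then Kinase-Glo detection mix; 8 min ambient, luminescence read.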
Rab9 promoter act = Rab9 promoter activation; Potency, µM (doses to about 9.22 µM), most hits filed as activators; Huh7 Rab9 promoter-luciferase reporter, luminescence, 24 h; hit rate 2.8% among 320,000; further: nearly all actives have a fitted effect of over 60% in size
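Quantitative HTS format; Huh7 Rab9-luciferase reporter cells (1500/well) receive compound 2 h post-plating, incubate 24 h at 37 °C, then get luciferase reagent for 10 min before luminescence reading.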
Large screens that a line does not name were inactive. The list is not random: actives were taken first. Their share in the collection is about 7.4%. The call rests on the fitted dose curve; in most records, active means well fitted curve in the direction sought with a large enough effect; inconclusive means small, poorly fitted or top-dose-only effect, or another doubt; inactive means no such curve, though single readings can be large; an effect the other way counts as inactive or inconclusive.

Cc1cc(C)cc(NC(=O)c2ccc3oc(=O)c(S(=O)(=O)c4ccc(F)cc4)cc3c2)c1	none (no result: ELG1 genotoxic, NPC1 promoter act, Luc counter, Rab9 promoter act)
Cc1ccc(NC(=O)CO/N=C(\N)c2ccccc2)cc1C	none (no result: NPC1 promoter act, SMN2 splice enh, FLuc modulator, Luc counter, Rab9 promoter act)
CCOC(=O)c1ccc(NC(=O)CSc2nnc(CNC(=O)c3ccc(OC)cc3)n2CC)cc1	FLuc modulator 15µM (no result: ELG1 genotoxic, NPC1 promoter act, Luc counter, Rab9 promoter act)
O=C(NCc1cccnc1)c1nn(-c2ccccc2F)nc1CO	none (no result: ELG1 genotoxic, NPC1 promoter act, Luc counter, Rab9 promoter act)
CCN(CC)COC(=S)S	none (no result: ELG1 genotoxic, NPC1 promoter act, FLuc modulator, Rab9 promoter act)
CCc1ccccc1NS(=O)(=O)c1ccc2c(c1)CC(=O)N2	none (no result: ELG1 genotoxic, NPC1 promoter act, Luc counter, Rab9 promoter act)
O=C(NCCc1ccccc1)c1ccc(CSc2nc3cccnc3n2Cc2ccc(F)cc2)cc1	none (no result: ELG1 genotoxic, NPC1 promoter act, SMN2 splice enh, Luc counter, Rab9 promoter act)
NC(=O)N/N=C/c1ccccc1OC(=O)c1cc2ccccc2oc1=O	ELG1 genotoxic inconclusive, FLuc modulator inconclusive (no result: SMN2 splice enh, Luc counter)
O=C(N/N=C/c1cccnc1)c1ccc(O)cc1	FLuc modulator inconclusive (no result: SMN2 splice enh, Luc counter)
CC(C)(C)c1ccc(OCc2nc(-c3ccccn3)no2)c(Br)c1	SMN2 splice enh 13µM, FLuc modulator 3µM (no result: ELG1 genotoxic, NPC1 promoter act, Rab9 promoter act)
Cc1ccc(/C=N/Nc2nc(Cl)c(Cl)cc2Cl)s1	ELG1 genotoxic inconclusive, NPC1 promoter act inconclusive, SMN2 splice enh inconclusive, FLuc modulator 6µM, Rab9 promoter act inconclusive
CC(=O)c1ccc(NC(=O)COC(=O)c2ccccc2N=Nc2ccc(N(C)C)cc2)cc1	SMN2 splice enh inconclusive, FLuc modulator 5.36µM
C/C(=N\NC(=O)c1ccccc1)c1c(C)[nH]n(-c2ccccc2)c1=O	none (no result: SMN2 splice enh, Luc counter)
O/C(=C\c1nc2ccccc2[nH]1)c1cccs1	ELG1 genotoxic inconclusive, NPC1 promoter act 3.5µM, FLuc modulator 13µM, Rab9 promoter act 4µM (no result: SMN2 splice enh, Luc counter)
CSc1nc(Nc2ccc(C)cc2C)cc(-c2ccccc2)n1	none (no result: ELG1 genotoxic, NPC1 promoter act, SMN2 splice enh, Luc counter, Rab9 promoter act)
CN(C)C(CNC(=O)c1ccc(C2SCCS2)cc1)c1ccccc1 (configuration not stated)	FLuc modulator 17µM (no result: SMN2 splice enh, Luc counter)
O=C1OC2(CCCC2)OC(=O)C1=Cc1c[nH]c2ccccc12	ELG1 genotoxic inconclusive, NPC1 promoter act 1.12µM, Rab9 promoter act 0.891µM (no result: SMN2 splice enh)
O=C(NCCO)c1ccc2c3n(nc2c1)-c1ccccc1CO3	ELG1 genotoxic inconclusive, NPC1 promoter act 0.501µM, FLuc modulator 2.13µM, Rab9 promoter act 2.82µM (no result: SMN2 splice enh, Luc counter)
COc1ccc(OC)c(C(=O)CN2C(=O)N(c3ccc(C)cc3)S(=O)(=O)c3ccccc32)c1	none (no result: ELG1 genotoxic, NPC1 promoter act, SMN2 splice enh, Luc counter, Rab9 promoter act)
Cc1c(NC(=O)c2cccs2)cccc1-c1nc2cc(Cl)ccc2o1	FLuc modulator 5.4µM (no result: ELG1 genotoxic, NPC1 promoter act, SMN2 splice enh, Luc counter, Rab9 promoter act)
COCCCNC(=O)c1cc2cc3cc(OC)ccc3nc2o1	FLuc modulator inconclusive (no result: SMN2 splice enh, Luc counter)
Cc1csc(NC(=O)c2ccccc2[N+](=O)[O-])n1	none
O=C(Nc1ccc(C(=O)N2CCOCC2)cc1)c1ccc([N+](=O)[O-])cc1	none (no result: SMN2 splice enh, Luc counter)
Cc1nn(-c2ccccc2)c(Cl)c1/C=C1\C(=O)N(C)C(=S)N1C	none
COc1ccc(-c2cc(C(=O)NCc3ccc(F)cc3)c3c(-c4ccc(F)cc4)[nH]nc3n2)cc1OC	none (no result: ELG1 genotoxic, NPC1 promoter act, SMN2 splice enh, Luc counter, Rab9 promoter act)
CCN(CC)c1ccc(/C=N/NC(=O)Nc2nonc2N)cc1	SMN2 splice enh inconclusive, FLuc modulator 13.5µM
Cc1cn([C@H]2C[C@H](O)[C@@H](CO)O2)c(=O)[nH]c1=O	none (no result: ELG1 genotoxic, NPC1 promoter act, SMN2 splice enh, FLuc modulator, Rab9 promoter act)
Cc1cc(C(=O)N/N=C/c2cccc(OC(=O)c3ccco3)c2)n[nH]1	SMN2 splice enh inconclusive, FLuc modulator 17µM
Cc1cc2ccccn2c1C(=O)Nc1ccc(Cl)cc1	ELG1 genotoxic inconclusive, FLuc modulator inconclusive, Rab9 promoter act inconclusive
Cc1ccc(C(=O)Nc2ncccc2S(=O)(=O)c2ccccc2)cc1	ELG1 genotoxic inconclusive, NPC1 promoter act 2.8µM, FLuc modulator 11µM, Rab9 promoter act 2.8µM (no result: SMN2 splice enh, Luc counter)
Cn1cccc1C(=O)N1CCC[C@@]2(CCN(c3ccncc3)C2)C1	none (no result: ELG1 genotoxic, NPC1 promoter act, FLuc modulator, Rab9 promoter act)
c1ccc2[nH]c(SCC3CCCCO3)nc2c1 (configuration not stated)	ELG1 genotoxic inconclusive, NPC1 promoter act 1.78µM, FLuc modulator 19µM, Luc counter inconclusive, Rab9 promoter act 1.41µM
CCN(CC)c1ccc(/C=N/NC(=O)c2c(-c3ccccc3)noc2C)cc1	none (no result: SMN2 splice enh, Luc counter)
Cc1ccc(-c2cc(C(=O)NCc3ccco3)c3ccccc3n2)s1	FLuc modulator 12µM
C/C(CC(=O)Nc1cc(Cl)ccc1Cl)=N\NC(=O)COc1cccc(C)c1	none (no result: SMN2 splice enh, Luc counter)
Cc1ccc(/C=c2\sc3nc(-c4cccnc4)nn3c2=O)cc1	FLuc modulator 4.78µM
CC(=O)Nc1cccc(/C(C)=N/NS(=O)(=O)c2ccccc2)c1	none
O=C1[C@@H]2[C@@H](C(=O)N1c1ccc(OCc3ccccc3)cc1)[C@@H]1c3ccccc3[C@@H]2[n+]2ccccc21	none (no result: ELG1 genotoxic, NPC1 promoter act, FLuc modulator, Rab9 promoter act)
Cc1ccc(C)c(-c2nc(Cn3c(=O)cc(-c4ccccc4)c4c(C)nn(C)c43)c(C)o2)c1	none (no result: ELG1 genotoxic, NPC1 promoter act, SMN2 splice enh, Luc counter, Rab9 promoter act)
O=C(NCCN1CCOCC1)c1noc2c1CCc1ccccc1-2	ELG1 genotoxic 16µM, NPC1 promoter act inconclusive, SMN2 splice enh 10µM, FLuc modulator inconclusive, Rab9 promoter act 2µM

Compound activity deposited in PubChem BioAssay by National Center for Advancing Translational Sciences (NCATS).
